Structures are written as SMILES. Several values for one entry are separate records, joined by “and”; a condition that tells them apart may be missing. Equal entries are not always repeated. Where a structure was tested more than once in an assay, its records may differ in their call. Activity calls are given as the source filed them. How the source made its calls: active means hit-call score of the fitted dose curve at least 0.9, where 1 is the maximum; inactive means score below 0.9.

Read-out in the assay: Thrombomodulin, THBD (gene 7056)
The assay can be described thus: BSK_LPS_Thrombomodulin: BioMAP Diversity Plus: LPS Assay for Thrombomodulin Biomarker Activity (AID 2284296). The conditions noted are these: primary human HUVEC with PBMC. How it is done: BSK_LPS is a cell-based, multiplexed-readout assay that uses umbilical vein endothelium and peripheral blood mononuclear cells, a human vascular primary cell co-culture, with measurements taken at 24 hours after chemical dosing in a 96-well plate.BSK_LPS_Thrombomodulin is an assay component measured in the BSK_LPS assay. It measures Thrombomodulin antibody related to regulation of gene expression using ELISA technology.Data from the assay component BSK_LPS_Thrombodulin was analyzed at the endpoint, BSK_LPS_Thrombomodulin, in the positive analysis fitting direction relative to DMSO as the negative control and baseline of activity. Using a type of binding reporter, gain or loss-of-signal activity can be used to understand protein changes. To generalize the intended target to other relatable targets, this assay endpoint is annotated to the 'gpcr' intended target family, where the subfamily is 'rhodopsin-like receptor'.
The levels of cell surface (or secreted, indicated by the prefix "s") biomarker endpoints were measured by ELISA. Overt cytotoxicity to cells in confluent adherent cultures (all systems other than the BT system) was assessed by measuring total protein levels using sulforhodamine B (SRB) staining in parallel cultures at the time of biomarker measurements, indicated as SRB endpoints. For proliferation assays for adherent cell types, individual cell types are cultured at sub-confluence and relative cell numbers quantified by SRB staining at time points optimized for each system (48 h: 3C and CASM3C systems; 72 h: BT and HDF3CGF systems; 96 h: SAg system). SRB was performed by staining cells with 0.1% SRB after fixation with 10% TCA and reading wells at 560 nm.Viability and proliferation of PBMC (T cells) was quantified by Alamar Blue reduction for the SAg and BT systems. For PBMC viability (referred to as PBMC Cytotoxicity within the assay endpoint names), cells were plated (75,000/well in a 96-well plate) and then chemical samples added for 1 h before addition of activators, SEB and TSST-1 (20 ng/mL final concentration each). Cells were incubated for 90 h. Then, Alamar Blue (20 uL/well) (Invitrogen, Cat DAL1100) was added for 6 h, and the plates were read with a fluorescence microplate reader at 546/580 nm (excitation/emission). For PBMC proliferation, cells were plated and activated as above but incubated for only 16 h prior to addition of Alamar Blue. Plates were read after 6 h.
As for `CC(CCC(=O)O)(c1ccc(O)cc1)c1ccc(O)cc1`, the result was inactive. With `c1ccc(Nc2cccc3ccccc23)cc1`, the AC50 (in general, the concentration giving half of the maximal activity seen) was 33.7 µM (active) and 31.2 µM (active). With `C[N+](C)(C)CCCNS(=O)(=O)C(F)(F)C(F)(F)C(F)(F)C(F)(F)C(F)(F)C(F)(F)C(F)(F)C(F)(F)F`, the outcome was inactive and the AC50 was 21.4 µM (active).

For the compound `Oc1ccccc1Cc1ccccc1O`, the outcome was inactive. Turning to `O=C(O)C(F)(F)C(F)(F)C(F)(F)C(F)(F)C(=O)O`, the result was inactive. Consider `CC(C)C(=O)OCCc1ccccc1`, for which the outcome was inactive. The same measure, in the same setting: then `CCCC(C)C(=O)OCC` (stereo not given), with “inactive”.

On to `Nc1nc(N)nc(-c2ccccc2)n1`, for which the result was inactive.

As for `CCCCCCCCCCCC(=O)N(C)CC(=O)O`, the result was inactive.

The values are drawn from PubChem BioAssay (EPA / NIEHS).
